This is a sample that favours compounds with a hit; in the whole collection about 0.89% have one here.
MBNL1-CUG inh: blocks human MBNL1 binding to CUG repeat RNA | Potency, µM (series often up to 57.5 µM), usual class: inhibitors | TR-FRET MBNL1-His/biotin-(CUG)12 binding, 665/545 ratio | Q9NR56 | AID 2675 | 280,000 compounds, 0.036% hits; active means well fitted inhibition curve with a large enough effect in the signal ratio, with a control signal flat, not every such curve was filed as active; inconclusive means small, poorly fitted or top-dose-only effect, or effect the other way, or a change in a side signal; inactive means no such curve, though single readings can be large or run the other way; the % refers to the signal ratio
Target sequence (Q9NR56 whole entry, looked up): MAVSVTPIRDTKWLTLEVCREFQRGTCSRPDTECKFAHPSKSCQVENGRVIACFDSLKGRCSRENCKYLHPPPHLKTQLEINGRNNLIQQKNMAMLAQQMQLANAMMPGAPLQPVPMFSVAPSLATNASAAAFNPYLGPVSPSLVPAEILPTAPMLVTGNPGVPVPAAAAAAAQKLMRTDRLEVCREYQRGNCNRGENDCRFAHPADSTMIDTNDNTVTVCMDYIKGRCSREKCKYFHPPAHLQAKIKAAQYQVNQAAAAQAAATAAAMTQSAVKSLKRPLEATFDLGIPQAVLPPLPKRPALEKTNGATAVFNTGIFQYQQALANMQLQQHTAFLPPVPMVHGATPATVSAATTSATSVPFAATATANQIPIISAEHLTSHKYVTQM
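Inhibition of protein-RNA binding appears as loss of TR-FRET between terbium anti-His antibody on MBNL1-His and streptavidin-XL665 on biotin-(CUG)12. Activity is normalized to buffer-only and uninhibited-complex controls.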
L3MBTL1 inh: L3MBTL1 (human) inhibition; Potency, µM (top dose mostly 57.1 µM), hits mostly inhibitors; 230,000 compounds, 0.66% hits; AlphaScreen L3MBTL1–H3K9me1 peptide binding; further: nearly all actives have a fitted effect of over 60% in size
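L3MBTL1 (50 nM) pre-complexed 30 min with biotinylated H3(1-15)K9me1 peptide (75 nM), then compounds added for 30 min at room temperature; AlphaScreen streptavidin donor/nickel chelate acceptor beads (10 ug/mL final) read after 30 min dark incubation.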
CtBP-E1A inh: CtBP/E1A binding inhibition | AlphaScreen GST-E1A/His-CtBP binding, 1536-well; stronger effect = lower value | activity change, % (test concentration not listed) | 340,000 compounds, 0.49% hits; in the data active means activity change below about -65%; inconclusive means mostly about -30% to -63%
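AlphaScreen with 125 nM GST-E1A and 125 nM His-CtBP (5X stocks) in Tris pH 8.0, 300 mM NaCl, BSA, Tween 20, TCEP. Compounds preincubated 2 h at 37 deg C, then glutathione donor/nickel acceptor beads added for 1 h at 37 deg C in dark.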
Eya2 inh: blocks the phosphatase activity of human Eya2; recombinant Eya2, OMFP fluorescence dephosphorylation (OMFP is methylfluorescein phosphate); O00167; AID 488837; 330,000 compounds, 0.006% hits; Potency, µM (titrated, usually from 76.9 µM), hits mostly inhibitors
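Eya2 (0.2 uM) preincubated 10 min at ambient with compound, then OMFP substrate added at 50 uM; 10 min reaction in 50 mM HEPES pH 7.5, 50 mM NaCl, 5 uM MgCl2, 0.05% BSA, 1 mM DTT. Fluorescence read at Ex 485/Em 525 nm.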
Six1-Eya2 blk: Six1/Eya2 interaction inhibition; Q15475+O00167; AlphaScreen GST-Six1/His-Eya2 binding, biochemical; stronger effect = lower value; activity change, % (no concentration beside the values); 360,000 compounds, 0.56% hits; AID 651725; in the data active means activity change below about -65%; inconclusive means mostly about -30% to -63%
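AlphaScreen with GST-Six1 and His-Eya2 (5X mix: 250 nM and 500 nM), glutathione donor and nickel acceptor beads; buffer 50 mM Tris pH 8.0, 300 mM NaCl, 1 mM TCEP; 1 h at 37 C in the dark.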
CBFb RUNX1 block: inhibitors of human CBF-beta and RUNX1 interaction; Potency, µM (series often up to 59.8 µM), actives largely listed as inhibitors; AlphaScreen CBFb-His/RUNX1-biotin binding, biochemical; 230,000 tested, under 10 active
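Proteins preincubated together for 20 min at RT before compound addition; 15 min later, nickel and streptavidin beads were added and left 90 min prior to AlphaScreen measurement.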
Each line names hits and unclear results; the compound was inactive in the other large screens. Unless noted, the call rests on the fitted dose curve; in most records, active means well fitted curve in the direction sought with a large enough effect; inconclusive means small, poorly fitted or top-dose-only effect, or another doubt; inactive means no such curve, though single readings can be large; an effect the other way counts as inactive or inconclusive.

c1ccc(-c2n[nH]c(-c3ccccn3)n2)nc1	L3MBTL1 inh 2µM, CtBP-E1A inh -95.4, Six1-Eya2 blk -91.6
C=CCOc1ccccc1CNc1ccc2c(c1)OCCO2	none (no result: L3MBTL1 inh)
O=C(O)CCCCCNS(=O)(=O)c1cccc2c1C(=O)c1ccccc1C2=O	MBNL1-CUG inh inconclusive, Six1-Eya2 blk -76.4
Cc1c(/C=N/NC(=O)c2ccccc2O)c2ccccn2c1C(=O)c1ccc(F)cc1	L3MBTL1 inh inconclusive, Six1-Eya2 blk inconclusive
COc1cc([N+](=O)[O-])cc(/C=N/NC(=O)C(O)(c2ccccc2)c2ccccc2)c1O	MBNL1-CUG inh inconclusive, CtBP-E1A inh -82, Six1-Eya2 blk inconclusive (no result: CBFb RUNX1 block)
COc1cccc(/C=N/NC(=O)c2c(C)nc3ccc(Br)cn23)c1O	CtBP-E1A inh -91.3, Six1-Eya2 blk -91.6 (no result: L3MBTL1 inh, CBFb RUNX1 block)
COc1cccc(/C=N\NC(=O)c2ccc(Cn3cc(Br)c([N+](=O)[O-])n3)o2)c1O	CtBP-E1A inh -74, Six1-Eya2 blk inconclusive
CN(C)c1ccc(C(=S)Nc2ccccc2)cc1	none
COc1ccc(S(=O)(=O)n2oc(=O)cc2-c2ccccc2)cc1	CtBP-E1A inh -72.8, Six1-Eya2 blk -90.2 (no result: L3MBTL1 inh)
COc1cccc(/C=N/NC(=O)c2ccc3nc[nH]c3c2)c1O	CtBP-E1A inh -96.1, Six1-Eya2 blk -86.8
Cc1cc(C)c2cc3c(N)c(C(=O)Nc4c(C)[nH]c(=O)[nH]c4=O)sc3nc2c1	MBNL1-CUG inh inconclusive, Six1-Eya2 blk -71.5
CC1CC(C)CN(S(=O)(=O)c2cccc(C(=O)N3CCN(c4ccc(F)cc4)CC3)c2)C1 (stereo not drawn)	none (no result: MBNL1-CUG inh, CBFb RUNX1 block)
CNC(=O)CSc1nnc(-c2ccccc2F)n1CCc1ccccc1	none (no result: MBNL1-CUG inh, CtBP-E1A inh)
Cc1cc([N+](=O)[O-])nn1CC(=O)N/N=C/c1ccc(O)cc1O	CtBP-E1A inh inconclusive, Six1-Eya2 blk -85.2 (no result: L3MBTL1 inh)
COC(=O)c1ccc(C(NC(=O)OCc2ccccc2)/C(=C/[C@@H](C)C(=O)NCc2cc(C)n(C)n2)c2cccnc2)cc1 (stereo partly drawn)	none (no result: MBNL1-CUG inh, L3MBTL1 inh, CtBP-E1A inh, Eya2 inh, Six1-Eya2 blk)
C=CCN1C(=O)C(CC(C)C)NC1=S (stereo not drawn)	none (no result: MBNL1-CUG inh, L3MBTL1 inh, CtBP-E1A inh, Eya2 inh, Six1-Eya2 blk)
O=C(CSc1ncn[nH]1)Nc1ccc(S(=O)(=O)N2CCCC2)cc1	none (no result: L3MBTL1 inh)
COc1cc([N+](=O)[O-])cc(/C=N/NC(=O)c2cccnc2)c1O	L3MBTL1 inh 14µM, CtBP-E1A inh -92, Six1-Eya2 blk -90 (no result: MBNL1-CUG inh, CBFb RUNX1 block)
COc1ccc(/C=N/NC(=O)c2ccncc2)cc1Cn1nc([N+](=O)[O-])c(Br)c1C	MBNL1-CUG inh inconclusive, CtBP-E1A inh inconclusive, Six1-Eya2 blk -69
Cc1c(/C=N/NC(=O)c2ccc(O)cc2)c2ccccn2c1C(=O)c1ccc(F)cc1	CtBP-E1A inh -78.3, Six1-Eya2 blk -70.4
Cc1cc(=O)oc(C)c1C(=O)NCc1ccccn1	L3MBTL1 inh inconclusive, CtBP-E1A inh inconclusive, Six1-Eya2 blk -81
c1ccc(-c2n[nH]c(-c3ccccn3)n2)cc1	CtBP-E1A inh -92.1, Six1-Eya2 blk -90.6 (no result: L3MBTL1 inh)
CC(C)CCNC(=O)C(=O)NCC1OCCCN1S(=O)(=O)c1cccs1 (stereo not drawn)	none (no result: L3MBTL1 inh, CBFb RUNX1 block)
COc1ccc(S(=O)(=O)n2oc(=O)cc2-c2ccccc2)cc1OC	CtBP-E1A inh inconclusive, Six1-Eya2 blk -94.5 (no result: L3MBTL1 inh)
Cc1ccn(CC(=O)N/N=C/c2cc([N+](=O)[O-])ccc2O)n1	MBNL1-CUG inh inconclusive, L3MBTL1 inh inconclusive, CtBP-E1A inh -93.1, Six1-Eya2 blk -89.8, CBFb RUNX1 block inconclusive
O=C(CN1C(=O)NC2(CCCCCC2)C1=O)NCc1ccc(Cl)cc1	none (no result: MBNL1-CUG inh, CBFb RUNX1 block)
CCCCN1C(=O)C(=O)N(CC(=O)Nc2ccccc2C(C)=O)C1=O	none (no result: MBNL1-CUG inh, CBFb RUNX1 block)
O=c1cc(-c2ccccc2)n(S(=O)(=O)c2ccccc2)o1	none (no result: L3MBTL1 inh)
Cc1cc(C)n(CC(=O)N/N=C/c2cccc([N+](=O)[O-])c2)n1	MBNL1-CUG inh inconclusive
c1ccc(-c2nnc(-c3ccccn3)nc2NC2CCCCC2)cc1	CtBP-E1A inh -95, Six1-Eya2 blk -84 (no result: L3MBTL1 inh, CBFb RUNX1 block)
CCOc1cccc(/C=N/NC(=O)c2cccnc2)c1O	Six1-Eya2 blk inconclusive (no result: CtBP-E1A inh, CBFb RUNX1 block)
CCOC(=O)c1cccc(NC(=O)COc2nsnc2N2CCOCC2)c1	none (no result: L3MBTL1 inh, CBFb RUNX1 block)
O=c1cc(-c2ccccc2)n(S(=O)(=O)c2ccc3ccccc3c2)o1	none (no result: MBNL1-CUG inh, L3MBTL1 inh, Eya2 inh, CBFb RUNX1 block)
CC[C@@]1([C@@H]2O[C@@H]([C@H]3O[C@@](O)(CO)[C@H](C)C[C@@H]3C)C[C@@H]2C)CC[C@@H]([C@]2(C)CCC3(C[C@H](O)[C@@H](C)[C@@H]([C@@H](C)[C@@H](OC)[C@H](C)C(=O)O)O3)O2)O1 (stereo partly drawn)	none (no result: MBNL1-CUG inh, L3MBTL1 inh, CtBP-E1A inh, Eya2 inh, Six1-Eya2 blk)

Assay outcomes from PubChem.
